Measured values published in PubChem BioAssay (NCATS).
Where “and” joins values, the source holds several entries; their conditions need not be identical. Equal values may be shown once. Inconclusive results are not listed. Where a structure was tested more than once in an assay, its records may differ in their call. Calls of active or inactive are those of the source. Unless noted, calls come from the whole dose curve.

What was measured:
[1] = target: Bile acid receptor (Homo sapiens) (UniProt Q96RI1); assay: qHTS assay for small molecule agonists of farnesoid X receptor signaling (AID 588527); settings: HEK293T FXR-UAS-bla, beta-lactamase ratio, 16 h; activation: stronger effect = higher value;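 note: series mostly up to about 77 µM; 0% = vehicle basal and 100% = reference agonist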
Sequence of Bile acid receptor (Homo sapiens) (Q96RI1 whole entry, looked up): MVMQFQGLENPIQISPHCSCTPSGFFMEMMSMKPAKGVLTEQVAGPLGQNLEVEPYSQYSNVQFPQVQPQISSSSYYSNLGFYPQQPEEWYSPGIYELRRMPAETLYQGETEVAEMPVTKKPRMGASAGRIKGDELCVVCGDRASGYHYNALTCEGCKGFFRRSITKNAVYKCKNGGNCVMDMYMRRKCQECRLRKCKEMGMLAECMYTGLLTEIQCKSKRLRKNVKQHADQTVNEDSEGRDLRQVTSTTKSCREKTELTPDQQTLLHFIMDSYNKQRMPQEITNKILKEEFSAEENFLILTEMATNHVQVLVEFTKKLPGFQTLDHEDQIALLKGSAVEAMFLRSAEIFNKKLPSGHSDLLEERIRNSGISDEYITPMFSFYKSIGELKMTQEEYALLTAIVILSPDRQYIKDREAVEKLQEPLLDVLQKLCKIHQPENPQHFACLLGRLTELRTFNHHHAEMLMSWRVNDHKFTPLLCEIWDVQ
Procedure, shortened: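 Agonist-mode beta-lactamase reporter in GeneBLAzer FXR-UAS-bla HEK293T cells, titration up to 92 uM, 16 h exposure at 37 C, CCF4 fluorescence. Response scaled to DMSO (0%) and 100 uM chenodeoxycholic acid (100%), then Hill-fitted for EC50 and efficacy.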

[2] = target: Bile acid receptor (Homo sapiens) (UniProt Q96RI1); assay: qHTS assay for small molecule antagonists of farnesoid X receptor signaling (AID 588526); note: % is set by controls: 0 for no effect and ±100 for the full control effect
Procedure, shortened: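 Antagonist mode: titrated compounds tested against chenodeoxycholic acid stimulation (normalized to 50 uM CDCA and DMSO) in GeneBLAzer HEK293T cells for 16 h. Beta-lactamase read by CCF4 fluorescence; IC50 from Hill fits.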

[3] = target: Glucocorticoid receptor (Homo sapiens) (UniProt P04150); assay: qHTS assay for small molecule agonists of glucocorticoid receptor signaling (AID 588532; active = well fitted curve in the direction sought with a large enough effect in the signal ratio, with a control signal flat; the % refers to the signal ratio;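 note: 100% = dexamethasone at 0.1 µM and 0% = DMSO only wells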); settings: HeLa MMTV-bla, beta-lactamase ratio, agonist, 18 h; activation: stronger effect = higher value, percent of dexamethasone control, DMSO zero
Sequence of Glucocorticoid receptor (Homo sapiens) (P04150 whole entry, looked up): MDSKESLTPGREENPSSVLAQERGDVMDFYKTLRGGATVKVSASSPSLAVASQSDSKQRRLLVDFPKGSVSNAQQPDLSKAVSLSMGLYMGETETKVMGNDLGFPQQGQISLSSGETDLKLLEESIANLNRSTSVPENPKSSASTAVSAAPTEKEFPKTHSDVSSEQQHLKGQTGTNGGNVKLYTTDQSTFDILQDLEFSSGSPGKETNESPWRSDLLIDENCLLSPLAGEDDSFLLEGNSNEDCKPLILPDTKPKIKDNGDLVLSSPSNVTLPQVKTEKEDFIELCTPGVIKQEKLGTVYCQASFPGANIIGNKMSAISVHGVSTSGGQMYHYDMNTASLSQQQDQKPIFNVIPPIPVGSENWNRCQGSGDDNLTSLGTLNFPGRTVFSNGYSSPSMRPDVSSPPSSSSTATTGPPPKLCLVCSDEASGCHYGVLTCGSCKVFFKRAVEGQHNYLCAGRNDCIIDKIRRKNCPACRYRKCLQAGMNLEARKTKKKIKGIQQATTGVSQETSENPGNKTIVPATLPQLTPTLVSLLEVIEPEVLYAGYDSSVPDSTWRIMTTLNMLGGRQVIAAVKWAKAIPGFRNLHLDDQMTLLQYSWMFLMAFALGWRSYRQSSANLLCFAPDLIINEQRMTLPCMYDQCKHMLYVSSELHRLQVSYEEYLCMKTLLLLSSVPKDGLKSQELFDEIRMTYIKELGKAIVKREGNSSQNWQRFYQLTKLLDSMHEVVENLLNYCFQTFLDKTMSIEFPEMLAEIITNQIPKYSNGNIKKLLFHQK
Procedure, shortened: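 MMTV-bla HeLa beta-lactamase reporter cells in 1% charcoal/dextran FBS medium, compounds up to 92 uM for 18 h at 37 C, CCF4 readout; normalized to 0.1 uM dexamethasone (100%), EC50 and efficacy from Hill fits.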

[4] = target: Glucocorticoid receptor (Homo sapiens) (UniProt P04150); assay: qHTS assay for small molecule antagonists of glucocorticoid receptor signaling (AID 588533; active = well fitted inhibition curve with a large enough effect in the signal ratio, with a control signal flat, not every such curve was filed as active; the % refers to the signal ratio;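 note: cells stimulated with 2 nM dexamethasone as agonist; % is set by controls: 0 for no effect and ±100 for the full control effect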)
Procedure, shortened: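 Antagonist-mode qHTS: compound titrations added to GRE-bla HeLa cells, then dexamethasone 2 nM final; 18 h, 37 C. CCF4 FRET fluorescence normalized to dexamethasone and DMSO; IC50 from Hill fit.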

[5] = target: Peroxisome proliferator-activated receptor delta (Homo sapiens) (UniProt Q03181); assay: qHTS assay for small molecule agonists of peroxisome proliferator-activated receptor delta signaling (AID 588534);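 note: 0% = DMSO basal wells and 100% = positive control agonist at 10 µM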
Sequence of Peroxisome proliferator-activated receptor delta (Homo sapiens) (Q03181 whole entry, looked up): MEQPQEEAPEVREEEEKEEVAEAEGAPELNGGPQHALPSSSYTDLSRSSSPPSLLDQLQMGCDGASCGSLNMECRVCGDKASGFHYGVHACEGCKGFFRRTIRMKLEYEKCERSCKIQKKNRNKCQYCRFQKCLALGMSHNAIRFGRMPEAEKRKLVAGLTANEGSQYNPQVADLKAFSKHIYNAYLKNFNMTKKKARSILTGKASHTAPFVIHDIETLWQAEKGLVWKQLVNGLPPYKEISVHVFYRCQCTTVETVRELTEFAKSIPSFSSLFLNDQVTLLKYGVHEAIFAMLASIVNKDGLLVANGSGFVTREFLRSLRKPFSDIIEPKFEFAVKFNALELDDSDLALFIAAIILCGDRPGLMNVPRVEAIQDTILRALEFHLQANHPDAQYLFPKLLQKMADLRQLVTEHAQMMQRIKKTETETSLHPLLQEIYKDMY
Procedure, shortened: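 Cells carrying a PPAR-delta beta-lactamase reporter were treated with compounds for 18 h at 37 °C in agonist mode. CCF4 fluorescence was read after 2 h; EC50 and efficacy from Hill fits.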

[6] = target: Peroxisome proliferator-activated receptor gamma (Homo sapiens) (UniProt P37231); assay: qHTS assay for small molecule agonists of peroxisome proliferator-activated receptor gamma signaling (AID 588536; active = well fitted curve in the direction sought with a large enough effect in the signal ratio, with a control signal flat, not every such curve was filed as active; the % refers to the signal ratio;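 note: 0% = DMSO basal wells and 100% = rosiglitazone at 2 µM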)
Sequence of Peroxisome proliferator-activated receptor gamma (Homo sapiens) (P37231 whole entry, looked up): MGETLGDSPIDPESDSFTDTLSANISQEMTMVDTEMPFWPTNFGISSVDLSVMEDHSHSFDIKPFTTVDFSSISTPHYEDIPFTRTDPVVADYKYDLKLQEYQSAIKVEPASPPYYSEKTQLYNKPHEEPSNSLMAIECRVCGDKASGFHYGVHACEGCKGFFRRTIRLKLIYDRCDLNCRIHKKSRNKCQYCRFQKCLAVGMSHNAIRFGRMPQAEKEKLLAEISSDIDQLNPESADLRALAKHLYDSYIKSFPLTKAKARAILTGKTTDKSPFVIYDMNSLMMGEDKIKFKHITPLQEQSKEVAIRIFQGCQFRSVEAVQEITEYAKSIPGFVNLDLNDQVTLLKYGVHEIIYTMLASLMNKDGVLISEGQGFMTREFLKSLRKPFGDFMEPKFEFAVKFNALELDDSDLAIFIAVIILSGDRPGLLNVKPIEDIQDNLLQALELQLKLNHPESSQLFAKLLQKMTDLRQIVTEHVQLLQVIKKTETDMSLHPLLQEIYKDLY
Procedure, shortened: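 Ratiometric blue/green fluorescence (405 nm excitation; 460 and 530 nm emission) from CCF4-loaded HEK293 reporter cells serves as signal. Exposure to test compounds lasts 16 h at 37 C in medium containing 1% charcoal/dextran-treated serum.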

[7] = qHTS assay for small molecule agonists of retinoid X receptor alpha signaling (AID 588544); settings: HEK293T RXRa-UAS-bla, beta-lactamase reporter, 18 h; 530 nm emission; note: potency is the fitted concentration of half-maximal effect
[8] = target: Retinoic acid receptor RXR-alpha (Homo sapiens) (UniProt P19793); assay: as above
Sequence of Retinoic acid receptor RXR-alpha (Homo sapiens) (P19793 whole entry, looked up): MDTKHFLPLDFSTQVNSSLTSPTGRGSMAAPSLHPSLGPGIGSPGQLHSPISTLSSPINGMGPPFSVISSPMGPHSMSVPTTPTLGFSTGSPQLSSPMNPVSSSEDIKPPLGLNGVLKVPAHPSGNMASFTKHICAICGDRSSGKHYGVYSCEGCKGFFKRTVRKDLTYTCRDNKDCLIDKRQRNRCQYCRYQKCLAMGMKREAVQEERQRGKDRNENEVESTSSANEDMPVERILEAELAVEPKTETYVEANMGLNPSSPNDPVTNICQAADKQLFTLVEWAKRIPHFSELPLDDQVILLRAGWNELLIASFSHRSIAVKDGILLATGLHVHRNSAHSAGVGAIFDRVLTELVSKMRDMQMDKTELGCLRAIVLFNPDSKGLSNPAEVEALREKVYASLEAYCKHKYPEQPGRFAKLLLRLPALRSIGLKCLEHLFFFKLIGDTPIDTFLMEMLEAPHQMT

[9] = target: Thyroid hormone receptor beta (Homo sapiens) (UniProt P10828); assay: qHTS assay for small molecule agonists of thyroid hormone receptor beta signaling (AID 588545)
Sequence of Thyroid hormone receptor beta (Homo sapiens) (P10828 whole entry, looked up): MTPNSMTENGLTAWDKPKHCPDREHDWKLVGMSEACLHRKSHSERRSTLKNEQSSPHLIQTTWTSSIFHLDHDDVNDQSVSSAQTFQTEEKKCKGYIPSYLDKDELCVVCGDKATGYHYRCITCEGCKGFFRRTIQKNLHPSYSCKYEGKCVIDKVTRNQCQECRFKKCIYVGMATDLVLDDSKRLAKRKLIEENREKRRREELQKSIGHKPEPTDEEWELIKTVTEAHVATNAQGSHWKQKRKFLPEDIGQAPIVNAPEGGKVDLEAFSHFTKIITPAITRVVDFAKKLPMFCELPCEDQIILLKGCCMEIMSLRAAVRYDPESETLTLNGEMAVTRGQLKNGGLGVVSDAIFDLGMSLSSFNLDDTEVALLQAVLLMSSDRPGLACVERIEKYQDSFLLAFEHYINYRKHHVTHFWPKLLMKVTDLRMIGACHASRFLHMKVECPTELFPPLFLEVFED
Procedure, shortened: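 Agonist activity was read as beta-lactamase CCF4 fluorescence (405 ex, 460/530 em), scaled between DMSO (0%) and 10 nM T3 (100%), then Hill-fitted for EC50 and efficacy. HEK 293 TR-UAS-bla cells in 2% charcoal/dextran FBS medium were exposed 18 h at 37 C.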

[10] = qHTS assay for small molecule antagonists of retinoid X receptor alpha signaling (AID 588546; active = well fitted inhibition curve with a large enough effect in the signal ratio, with a control signal flat, not every such curve was filed as active; the % refers to the signal ratio;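 note: cells stimulated with 9-cis-retinoic acid as agonist; % is set by controls: 0 for no effect and ±100 for the full control effect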); settings: HEK293T RXRa-UAS-bla, beta-lactamase ratio, antagonist mode; measured here: W530 green channel, cytotoxicity proxy
Procedure, shortened: (§1)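 Beta-lactamase reporter inhibition, read as CCF4 fluorescence ratio (ex 405, em 460/530 nm) after 2 h at RT. HEK293T UAS-bla cells, 2500/well, were stimulated with 9-cis-RA at 500 or 100 nM final alongside test compound for 18 h at 37 C.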

[11] = target: Retinoic acid receptor RXR-alpha (Homo sapiens) (UniProt P19793); assay: as above; settings: HEK293T RXRa-UAS-bla, beta-lactamase ratio, antagonist mode
Procedure, shortened: as §1

[12] = target: Thyroid hormone receptor beta (Homo sapiens) (UniProt P10828); assay: qHTS assay for small molecule antagonists of thyroid hormone receptor beta signaling (AID 588547; active = well fitted inhibition curve with a large enough effect in the signal ratio, with a control signal flat, not every such curve was filed as active; the % refers to the signal ratio;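 note: cells stimulated with 0.4 nM T3 agonist during compound exposure; series mostly up to about 77 µM; % is set by controls: 0 for no effect and ±100 for the full control effect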); settings: TR-UAS-bla HEK293, beta-lactamase ratio, antagonist mode, 18 h
Procedure, shortened: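 TR-UAS-bla GripTite HEK293 cells in 2% charcoal/dextran FBS medium; compounds 0.59 nM to 92 uM with T3 at 0.4nM final, 18 h at 37 C. Beta-lactamase read by CCF4 fluorescence (460/530 nm); Hill fits gave IC50 and efficacy.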

[13] = qHTS assay for small molecule agonists of the antioxidant response element (ARE) signaling pathway (AID 651741; active = well fitted activation curve with a large enough effect in the signal ratio; the % refers to the signal ratio; note: potency is the fitted concentration of half-maximal effect)
Procedure, shortened: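 CellSensor ARE-bla HepG2 cells (2,000/well) carrying ARE-driven beta-lactamase, exposed 16 h at 37 C. LiveBLAzer B/G FRET substrate added for 2 h at room temperature; fluorescence intensity read.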

[14] = qHTS assay for small molecule activators of the p53 signaling pathway (AID 651743; active = well fitted activation curve with a large enough effect in the signal ratio, not every such curve was filed as active; the % refers to the signal ratio; note: series mostly up to about 92 µM; % of control where 0% means no effect); settings: HCT-116 p53RE-bla, beta-lactamase FRET ratio, 16 h; activation: stronger effect = higher value
Procedure, shortened: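 p53RE-bla HCT-116 cells carrying a beta-lactamase reporter under p53 response elements were exposed to compounds for 16 hours at 37 C. Reporter activity read as fluorescence after 2 hours at room temperature with LiveBLAzer B/G FRET substrate.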

[15] = qHTS assay for small molecule activators of the nuclear factor-kappa B (NF-kB) signaling pathway (AID 651749; active = well fitted activation curve with a large enough effect in the signal ratio; the % refers to the signal ratio; note: series mostly up to about 77 µM; % of control where 0% means no effect); settings: NF-kB-bla ME-180 cells, beta-lactamase FRET ratio, 16 h; activation: stronger effect = higher value
Procedure, shortened: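 NF-kB-bla ME-180 cells carrying a beta-lactamase reporter under an NF-kB response element, 2,000 cells/well, exposed to compound for 16 hr at 37C; FRET-based beta-lactamase fluorescence read-out of pathway activation.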

[16] = qHTS assay for environmental chemicals that activate the Aryl hydrocarbon Receptor (AhR) signaling pathway (AID 651777; active = well fitted curve in the direction sought with a large enough effect; an effect the other way counts as inactive or inconclusive; note: % of control where 0% means no effect; nearly all actives have a fitted effect of over 15% in size); settings: 1A2-DRE human hepatoma cells, luciferase, 24 h; activation: stronger effect = higher value
Procedure, shortened: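 Luminescence (One-Glo, 30 min, room temperature) reports AhR-driven luciferase in stably transfected human hepatoma cells bearing DRE and CYP1A2 promoter. Cells (1,200/well) were treated with compound for 24 hr at 37 C in qHTS format.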

[17] = target: Peroxisome proliferator-activated receptor alpha (Homo sapiens) (UniProt Q07869); assay: qHTS assay for small molecule agonists of the peroxisome proliferator-activated receptor alpha (PPARalpha) signaling pathway (AID 651778; active = well fitted curve in the direction sought with a large enough effect; an effect the other way counts as inactive or inconclusive; note: potency is the fitted concentration of half-maximal effect; for max response: % of control where 0% means no effect); settings: PathHunter PPARalpha complementation, chemiluminescence, 6 h; max response: stronger effect = higher value
Sequence of Peroxisome proliferator-activated receptor alpha (Homo sapiens) (Q07869 whole entry, looked up, the tested form may be a part): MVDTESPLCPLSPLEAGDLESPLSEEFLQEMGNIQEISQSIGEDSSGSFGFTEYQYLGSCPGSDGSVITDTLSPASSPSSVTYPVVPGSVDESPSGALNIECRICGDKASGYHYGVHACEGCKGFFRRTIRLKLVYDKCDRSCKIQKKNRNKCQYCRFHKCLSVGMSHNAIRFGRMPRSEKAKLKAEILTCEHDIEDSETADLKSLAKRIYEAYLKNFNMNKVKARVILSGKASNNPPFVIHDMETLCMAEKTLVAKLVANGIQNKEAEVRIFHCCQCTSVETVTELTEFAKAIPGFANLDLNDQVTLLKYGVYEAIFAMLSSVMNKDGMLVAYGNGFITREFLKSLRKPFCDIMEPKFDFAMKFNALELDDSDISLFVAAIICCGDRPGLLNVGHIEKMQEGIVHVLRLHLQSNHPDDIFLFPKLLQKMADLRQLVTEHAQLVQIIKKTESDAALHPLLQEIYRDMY
Procedure, shortened: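 Enzyme-fragment complementation assay in which ligand-bound PPARalpha translocates and forms an active enzyme that generates chemiluminescence. Cells were plated overnight, exposed to compound for 6 hr at 37 C, and then given detection reagent for 60 min at room temperature.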

[18] = qHTS assay for small molecule agonists of the antioxidant response element (ARE) signaling pathway measured by Nrf2-dependant transcriptional activity (AID 720636; active = well fitted curve in the direction sought with a large enough effect in the repeat runs; an effect the other way counts as inactive or inconclusive; note: % of control where 0% means no effect)
Procedure, shortened: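 Nrf2-dependent transcription read as ONE-Glo luciferase signal from ARE-luc HepG2 reporter cells after 16 hr compound treatment at 37 C, 5% CO2, in assay medium with 1% dialyzed FBS.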

[19] = qHTS assay for small molecule agonists of the antioxidant response element (ARE) signaling pathway measured by Nrf2-dependant transcriptional activity - cell viability counter screen (AID 720653; active = well fitted curve in the direction sought with a large enough effect in the repeat runs; an effect the other way counts as inactive or inconclusive; note: % is set by controls: 0 for no effect and ±100 for the full control effect); settings: ARE-bla HepG2 viability, CellTiter-Glo ATP luminescence, 16 h; max response: stronger effect = lower value
Procedure, shortened: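 ARE-bla HepG2 cells treated with compounds for 16 h at 37C; this counter screen measures viability as intracellular ATP by CellTiter-Glo luminescence after 30 min at room temperature.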

[20] = qHTS assay for cell viability of HEK293 cells (AID 743288; active = well fitted curve in the direction sought with a large enough effect; an effect the other way counts as inactive or inconclusive; note: % is set by controls: 0 for no effect and ±100 for the full control effect; nearly all actives have a fitted effect of over 50% in size); settings: ATP luminescence (CellTiter-Glo), 18 h; max response: stronger effect = lower value
Procedure, shortened: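 Environmental chemicals tested in qHTS format against parental HEK293 cells; 18 h treatment, 37 C; read-out ATP luminescence (CellTiter-Glo), 30 min RT development.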

[21] = qHTS assay for cell viability of the p53RE-bla HCT-116 cell line (AID 743292; active = well fitted curve in the direction sought with a large enough effect; an effect the other way counts as inactive or inconclusive; note: % is set by controls: 0 for no effect and ±100 for the full control effect; nearly all actives have a fitted effect of over 55% in size)
Procedure, shortened: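 ATP-based luminescent viability (CellTiter-Glo, 30 min RT) after 16 h compound treatment at 37 C of p53RE-bla HCT-116 cells, seeded at 4,000 cells/well and rested 5 h before dosing.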

[22] = target: Nuclear receptor subfamily 1 group I member 2 (Rattus norvegicus) (UniProt Q9R1A7); assay: qHTS assay for small molecule activators of the rat pregnane X receptor (rPXR) signaling pathway (AID 651751; call rule not given here; note: 0% is about no effect); settings: rPXR reporter cells, luciferase (One-Glo), 24 h
Sequence of Nuclear receptor subfamily 1 group I member 2 (Rattus norvegicus) (Q9R1A7 whole entry, looked up): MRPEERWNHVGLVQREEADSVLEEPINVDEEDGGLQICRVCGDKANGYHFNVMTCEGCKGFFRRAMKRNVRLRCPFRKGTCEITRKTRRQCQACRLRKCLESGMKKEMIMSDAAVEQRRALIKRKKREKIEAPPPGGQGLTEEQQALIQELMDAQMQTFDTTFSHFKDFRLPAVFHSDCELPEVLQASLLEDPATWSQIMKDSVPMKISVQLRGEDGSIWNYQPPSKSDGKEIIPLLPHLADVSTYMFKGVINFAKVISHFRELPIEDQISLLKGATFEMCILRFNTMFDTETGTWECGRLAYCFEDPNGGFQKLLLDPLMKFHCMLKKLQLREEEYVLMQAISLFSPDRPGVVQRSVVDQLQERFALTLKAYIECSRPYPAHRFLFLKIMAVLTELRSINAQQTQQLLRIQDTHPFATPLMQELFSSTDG

[23] = qHTS assay for small molecule activators of the human pregnane X receptor (PXR) signaling pathway (AID 720659; call rule not given here; note: 0% is about no effect)
[24] = qHTS assay for small molecule antagonists of peroxisome proliferator-activated receptor delta signaling (AID 588535; active = well fitted inhibition curve with a large enough effect in the signal ratio, with a control signal flat, not every such curve was filed as active; the % refers to the signal ratio;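 for max response: cells co-treated with a PPAR-delta agonist as stimulator during compound exposure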); settings: HEK293T PPARd-UAS-bla, beta-lactamase FRET ratio, 18 h; 460 nm channel
Procedure, shortened: (§2)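 Antagonist-mode beta-lactamase reporter (GeneBLAzer PPAR-delta-UAS-bla) in HEK293T cells, 2% charcoal/dextran FBS, 4000 cells/well. Compound titrations, 18 h at 37 C; CCF4 ratio read, IC50 and efficacy from Hill fits.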

[25] = target: Peroxisome proliferator-activated receptor delta (Homo sapiens) (UniProt Q03181); assay: as above
Procedure, shortened: as §2

[26] = target: Peroxisome proliferator-activated receptor gamma (Homo sapiens) (UniProt P37231); assay: qHTS assay for small molecule antagonists of peroxisome proliferator-activated receptor gamma signaling (AID 588537; active = well fitted inhibition curve with a large enough effect in the signal ratio, with a control signal flat, not every such curve was filed as active; the % refers to the signal ratio; note: potency is the fitted concentration of half-maximal effect)
Procedure, shortened: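 PPARγ-UAS-bla HEK293 cells (3000/well) in 1% charcoal/dextran-stripped FBS are treated with compound, then stimulated with 50 nM rosiglitazone for 16 h at 37 °C. Read-out is CCF4 β-lactamase fluorescence after 2 h at RT. IC50 comes from Hill fits normalised to rosiglitazone and DMSO.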

SMILES: Oc1ccc(Nc2ccccc2)cc1
- activation [1]: 0.593% (inactive)

SMILES: N#Cc1cc(Br)c(O)c(Br)c1
- Potency [2]: inactive
- activation [3]: 4.63% (inactive)
- Potency [4]: inactive
- outcome [5]: inactive
- Potency [6]: inactive
- max response [7]: -9.28%
- Potency [8]: 15.8 µM (active)
- Potency [9]: inactive
- max response [10]: -9.47%
- max response [11]: 1.7% (inactive)
- activity change % (negative = inhibition) [12]: 6.22% (inactive)
- Potency [13]: 61.1 µM (active)
- activation [14]: 5.1% (inactive)
- activation [15]: -2.3% (inactive)
- activation [16]: 1.12% (inactive)
- Potency [17]: 25.1 µM (active)
- Potency [18]: inactive
- max response [19]: -28.2% (inactive)
- max response [20]: -7.19% (inactive)
- Potency [21]: inactive
- max response [22]: -9.3% (inactive)
- outcome [23]: inactive

SMILES: CCC(=O)/C=C/C1C(C)=CCCC1(C)C (stereo not drawn)
- activation [1]: -0.845% (inactive)

SMILES: CCCN(CCOc1c(Cl)cc(Cl)cc1Cl)C(=O)n1ccnc1
- Potency [2]: inactive
- activation [3]: 3.18% (inactive) and 2.99% (inactive)
- outcome [5]: inactive
- max response [24]: 26.8% and 55.9%
- Potency [25]: inactive
- Potency [6]: inactive
- Potency [26]: 44.7 µM (active) and inactive
- Potency [9]: inactive
- activity change % (negative = inhibition) [12]: 22.9% (inactive)
- Potency [13]: 30.6 µM (active) and 48.6 µM (active)
- max response [17]: -1.45% (inactive) and -1.52% (inactive)
- Potency [18]: inactive
- max response [19]: -20.2% (inactive) and 3.11% (inactive)
- max response [20]: -28.6% (inactive) and -28.7% (inactive)
